KLF5 inh: kruppel-like factor 5 inhibition | DLD-1 KLF5 promoter-luciferase reporter, luminescence | inhibition, % at 5 µM | hit rate 0.23% among 290,000 | AID 1700;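 active = inhibition above a per-plate limit of that plate's mean compound inhibition plus 3 SD, cut at about 60% in these data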;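 note: higher means less KLF5 promoter-driven luciferase light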
IEC-6 cytotox: kills IEC-6 intestinal cells in KLF5 counter-screen. IEC-6 cytotoxicity, luminescence viability. inhibition, % at 5 µM. hit rate 0.78% among 290,000. AID 1825; in the data active = inhibition above about 22%
APP transl inh: APP translation inhibition; hit rate 0.82% among 190,000; SH-SY5Y APP 5'UTR-luciferase reporter, luminescence; inhibition, % at 2 µM; AID 1285;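 active = inhibition above a set limit, derived from the sample mean plus 3 SD, cut at about 45% in these data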
BaF3 parental: counter-screen for JAK2V617F inhibitors: parental Ba/F3 viability inhibitors; CellTiter-Glo ATP luminescence; hit rate 1.1% among 220,000; inhibition, % at 5.6 µM;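 active = inhibition above a per-campaign cutoff, the mean inhibition of all tested compounds plus 3 SD, cut at about 27% in these data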
Ba/F3 V617F tox: loss of viability in JAK2V617F-driven Ba/F3 cells; Ba/F3 EpoR-JAK2V617F viability, ATP luminescence; inhibition, % at 5.6 µM; hit rate 1.1% among 220,000;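 active = inhibition above the campaign mean plus 3 SD over all tested compounds, cut at about 24% in these data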;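 note: cytokine-independent growth of Ba/F3 cells driven by EpoR plus mutant JAK2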
Each line names hits and unclear results; the compound was inactive in the other large screens. The list is not random: actives were taken first. Their share in the collection is about 1.9%.

CC1CCCCN1C(=O)CCn1c(=S)oc2ccccc21 (centres undefined)	BaF3 parental 50 (no result: APP transl inh)
Cc1ccc(-n2c(C)nc3c(cnn3-c3ccc(F)cc3)c2=O)cc1	none
Cn1c(SCc2cnc(-c3ccccc3)s2)nnc1C1COc2ccccc2O1 (centres undefined)	none
O=C(O)/C=C/c1cccc(OCc2ccccc2)c1	none
Cc1ccc(NC(=O)c2cc(N3C(=O)C=CC3=O)ccc2N2CCOCC2)cc1	APP transl inh 77
CCCOc1cccc(C(=O)Nc2cccnc2)c1	none
COc1ccc(NC(=O)Nc2ccccc2SC)cc1	none
COc1ccc(C(=O)CSc2nnc(-c3ccco3)n2C)cc1	none
CC1(C)Cc2c(c(-c3ccccc3Cl)[nH]c(=O)c2C#N)CO1	none
C=C1C(=O)C=C2CN(C(=O)c3ccccc3)[C@@](Cc3ccc(F)cc3)(C(=O)OC)[C@@H]12	IEC-6 cytotox 27, APP transl inh 96, BaF3 parental 92, Ba/F3 V617F tox 97
Cc1cccc(C)c1NC(=S)N=Nc1c(O)n(C)c2ccc(S(=O)(=O)N3CCOCC3)cc12	none
O=[N+]([O-])c1ccc(Sc2cccc[n+]2[O-])c2nonc12	IEC-6 cytotox 100, BaF3 parental 105, Ba/F3 V617F tox 99 (no result: APP transl inh)
Cn1c(=O)oc2cc(S(=O)(=O)N3CCCc4ccccc43)ccc21	BaF3 parental 44.7, Ba/F3 V617F tox 54.9
Cc1cc(=O)[nH]c(SCC(=O)N2CCCCC2)n1	none (no result: APP transl inh, BaF3 parental, Ba/F3 V617F tox)
Cc1ccc(-n2c(C)cc(C)c(C#N)c2=O)cc1Cl	APP transl inh 62.1
COc1ccc(-c2cn(-c3ccc(SC(F)F)cc3)c3[n+]2CCC3)cc1OC	none
CCc1ccc2[nH]c(=O)c(CN(CCCN3CCOCC3)C(=O)Nc3ccc(F)cc3)cc2c1	none
O=C(c1ccccc1Nc1ccc(SC(F)F)cc1)N1CCCCCC1	none
C[n+]1ccc(/C=C/c2ccccc2O)c2ccccc21	BaF3 parental 71, Ba/F3 V617F tox 58
CCC(C)NS(=O)(=O)c1ccc(OCC(=O)N2CCCCC2)cc1 (centres undefined)	none
CCCN(CCC)S(=O)(=O)c1ccc(C(=O)OCCN2C(=O)c3cccc4c(N5CCOCC5)ccc(c34)C2=O)cc1	none
O=C(Nc1ccccc1Cc1ccccc1)C1CC(=O)N(c2ccc3c(c2)OCCO3)C1 (centres undefined)	none
CCn1c(=NC(=O)c2ccco2)sc2cccc(F)c21	none
N#CC1=C2SCN(c3ccccc3)CN2C(=O)CC1c1ccccc1Cl (centres undefined)	BaF3 parental 39.3
CCOc1ccc(NC(=S)Nc2ccccc2C2CC2)cc1	BaF3 parental 80.6
CN(C)c1ccc(NC(=O)CSc2nc3ccccc3c(=O)n2C2CCCCC2)cc1	none
COc1ccc(-c2nc(NC(=O)c3n[nH]c(=O)c4ccccc34)sc2C)cc1	IEC-6 cytotox 21.9
CN1/C(=C/C=N/n2cnnc2)C(C)(C)c2ccccc21	none
CC1(C)N=C(N)N=C(N)N1c1cccc(CN)c1	BaF3 parental 58, Ba/F3 V617F tox 61 (no result: APP transl inh)
Cc1cc(C(=O)NN)c2cc(Br)ccc2n1	APP transl inh 75
Cc1ccc(CC(=O)NCc2ccc(F)cc2)cc1	IEC-6 cytotox 50, BaF3 parental 58, Ba/F3 V617F tox 35
COC(=O)Nc1ccc(S(=O)(=O)N2CCCc3ccccc32)cc1	IEC-6 cytotox 73.8, APP transl inh 89.8, BaF3 parental 78.6, Ba/F3 V617F tox 84.8
O=c1c2ccccc2nnn1Cc1ccc2ccccc2c1	BaF3 parental 89
CCN(CC)C1=CC(=[N+]2CCCC2)CC(C)(C)C1	BaF3 parental 63, Ba/F3 V617F tox 74
Cc1c(C(=O)/C=C/N(C)C)nnn1-c1ccc(Cl)c(Cl)c1	none (no result: APP transl inh)
CC(=O)C1=C(O)C(=O)N(Cc2ccccc2)C1c1ccc(F)cc1 (centres undefined)	none (no result: APP transl inh, BaF3 parental, Ba/F3 V617F tox)
CC1(C)CC(N2CCCC2)=CC(=[N+]2CCCCCC2)C1	IEC-6 cytotox 30, BaF3 parental 71, Ba/F3 V617F tox 99
O=C(NCCSc1ccccn1)c1ccc(Cl)cc1	none
COc1cc2c(cc1OC)C(c1ccccc1N)=NCC2	BaF3 parental 47.4, Ba/F3 V617F tox 38.5 (no result: APP transl inh)
CCCCn1c(/C=N/Nc2nc3ccccc3[nH]2)nc2ccccc21	APP transl inh 88
CS(=O)(=O)Nc1ccc(C2=NN(C(=O)c3ccco3)C(c3ccccc3)C2)cc1 (centres undefined)	none
Oc1ccc(Br)cc1/C=N/Nc1nc(N2CCCCC2)nc(N2CCOCC2)n1	none
COc1ccccc1C(=O)NC(=S)/C=C1/N(C)c2ccccc2C1(C)C	BaF3 parental 37, Ba/F3 V617F tox 37
N=c1ccn(Cc2cccc(F)c2)cc1	BaF3 parental 66, Ba/F3 V617F tox 71 (no result: APP transl inh)
CN1C2C=C3C(C#N)=C(N)C(C#N)(C#N)[C@H](c4c(F)cccc4F)[C@H]3C1CC2 (some centres undefined)	APP transl inh 47
O=S(=O)(NCc1csc(-c2cccnc2)n1)c1cccs1	none
CCOC(=O)C1=NN(c2ccccc2)C2=NC(C)=C(C(=O)OC)C(c3cccs3)N12 (centres undefined)	none
CC1=CC(C)(C)N(C(=O)CCl)c2cc(C)ccc21	none
CCN1CCN(C(c2ccc(C(F)(F)F)cc2)c2ccc3cccnc3c2O)CC1 (centres undefined)	none (no result: APP transl inh, BaF3 parental, Ba/F3 V617F tox)
CCOC(=O)c1[nH]c(C)c(C(=O)OC)c1C	none (no result: APP transl inh)
CC(C)(C)NC(=O)C(OC(=O)Cn1nnc(-c2ccc(F)cc2)n1)c1ccncc1 (centres undefined)	BaF3 parental 93
Cc1ccc(-c2c[n+]3c(n2-c2ccccc2)SCC3)cc1	BaF3 parental 64.3, Ba/F3 V617F tox 79.1 (no result: APP transl inh)
COCc1ccc(C(=O)N2CCCCC2C(=O)Nc2ccc(-n3nc(C)cc3C)cc2)o1 (centres undefined)	none (no result: APP transl inh, BaF3 parental, Ba/F3 V617F tox)
CCC(C)NCC(=O)Nc1cc(S(=O)(=O)N(CC)c2ccccc2)ccc1Cl (centres undefined)	BaF3 parental 46
O=C(Nc1ccc(Cl)cc1)Nc1csc([N+](=O)[O-])c1	BaF3 parental 72, Ba/F3 V617F tox 30 (no result: APP transl inh)
O=C(NN=C1CCCC1)c1n[nH]c2c1CCCC2	APP transl inh 92.0
CN1/C(=C\C(=S)Nc2ccccc2)C(C)(C)c2ccccc21	BaF3 parental 46, Ba/F3 V617F tox 43
Nc1ccc(Oc2cccc(Oc3ccc(N)cc3)c2)cc1	APP transl inh 49.4
CCc1nnc(N/N=C/c2c(Cl)cccc2Cl)n1N	IEC-6 cytotox 61.9
O=C(O)Cn1c(-c2cscn2)nc2ccccc21	none
Cc1ccc(OCc2cc(C(=O)Nc3ccccc3)oc2C)cc1	none
COC(=O)/N=C(/Cc1ccc(OC)cc1)c1ccc(OC)cc1	none (no result: APP transl inh, BaF3 parental, Ba/F3 V617F tox)
COc1ccc(CC(=O)Nc2cc3oc4ccccc4c3cc2OC)cc1	none
O=c1c2ccccc2nc(/C=C/c2ccc([N+](=O)[O-])o2)n1CCCO	BaF3 parental 102, Ba/F3 V617F tox 101
COc1ccc(CC(=O)NCc2n[nH]c(=S)n2-c2cccc(Cl)c2)cc1	none
CCOC(=O)N1CCN(c2ncnc3c2[nH]c2ccc(OC)cc23)CC1	none

Screening results (PubChem BioAssay)
